Growth data for 40 molecules are collected here from PubChem BioAssay (NCI).

Structures are written as SMILES. About 83,000 compounds went through this panel and 20% of them were active in at least one assay; those are over-represented in the sample as a whole.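 The endpoint reported here, percent growth, reads 100 for growth as untreated, 0 for no net growth and -100 for all cells dead.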 The source made the active and inactive calls.

For this experiment, the system named is NCI-H460 lung. Nature of the experiment: NCI-60 one-dose screen, 48 h (100 = growth as untreated, 0 = no growth, -100 = all killed). Conditions: 10 µM. The protocol:
Growth inhibition of the NCI-H460 human Non-Small Cell Lung tumor cell line is measured as a screen for anti-cancer activity. Cells are grown in 96 well plates and exposed to the test compound for 48 hours. Compounds are tested at a single concentration, which is 10^-5 M for most compounds. The reported endpoint is percent growth (GI% or GIPRCNT), where numbers from 0 - 100% represent growth inhibition, and numbers from -100% - 0 represent cell death. For example, a value of 40 represents 60% growth inhibition. A value of 0 means no net growth occurred over the course of the experiment. A value of -40 indicates 40% of cells at the beginning of the experiment died by the end of the experiment. A value of -100 means all cells are dead at the end of the experiment.
NCI-60 Human Tumor Cell Lines Screen was performed using the standard one-dose NCI protocol, which is described in more detail at https://dtp.cancer.gov/discovery_development/nci-60/default.htm.
Compounds with GIPRCNT values below 10 were considered active. Activity score was based on GIPRCNT using the following formula: […]
Score is 0 for GIPRCNT values of 100 or above, 50 for GIPRCNT values of 0, and 100 for GIPRCNT values of -100.
`O=c1[nH]c(=O)n(C2C[C@@H](O)[C@@H](CO)O2)cc1F` (stereo not given in full): the growth was 6.58% (active).

`CC(=O)OC1Oc2ccccc2-c2oc(=O)c(-c3cc(=O)oc4cc(O)ccc34)cc21` (stereo not given): the growth is 93.8% (inactive).

As to `Nc1c(CNCc2nnn(Cc3ccccc3)c2N)nnn1Cc1ccccc1`, the growth was 103% (inactive).

On to `CCCCc1ccc(NC(=O)N(CCCl)N=O)cc1`, for which the growth is 102% (inactive).

As for `CCOC(=O)Nc1ccc2c(c1)C(=O)N(CCOC)c1ccccc1O2`, the growth was 23% (inactive).

As to `O=C1/C(=C/c2cccs2)CCC/C1=C\c1cccs1`, the growth is 92.1% (inactive).

`O=C(Nc1ccc(OS(=O)(=O)Cc2ccccc2)cc1)C12CC3CC(CC(C3)C1)C2`: the growth is 68.8% (inactive).

In the case of `CC(C)/C(=N/O)c1ccccc1`, the growth is 120% (inactive).

As for `Cn1c([N+](=O)[O-])cnc1C=C1C(=O)c2ccccc2C1=O`, the growth is 68.9% (inactive).

Turning to `C/C(=N\NC(=O)c1sc(=S)n(C)c1N)c1cc2ccccc2o1`, the growth is 37.2% (inactive).

Turning to `CC(=O)Oc1ccc(C2=Cc3ccc(OC(C)=O)cc3OC2C)cc1` (stereo not given), the growth is 33.7% (inactive).

Consider `COC1OC2COC(c3ccccc3)OC2C(=O)C1NC(=O)c1ccccc1` (stereo not given), for which the growth was 97.2% (inactive).

Consider `COc1ccc2nc(NC(=O)Nc3c(F)cccc3F)sc2c1`, for which the growth is 99.3% (inactive).

For `COc1cc(OC)cc(-c2ccc(-c3ccc(C(=N)N)cn3)o2)c1`, the growth is -76.6% (active).

Take `Cc1cc(Nc2cccc(F)c2)nc(NCc2ccccc2)n1`: the growth was 6.63% (active).

For `Cc1ccc(C2C=C(c3ccc(Cl)cc3)N=C3SC=CN32)c(Br)c1` (stereo not given), the growth is 84.4% (inactive).

Consider `COc1ccc(Nc2ccnc(N3CCN(c4ccnc5cc(Cl)ccc45)CC3)n2)cc1`, for which the growth is 4.6% (active).

Turning to `C=CCn1c(C)nc2cc(Nc3nc(Nc4ccc5nc(C)n(CC=C)c5c4)c4ccccc4n3)ccc21`, the growth was -84.2% (active).

On to `Cc1ccc([P+](Cc2ccc([N+](=O)[O-])cc2)(c2ccc(C)cc2)c2ccc(C)cc2)cc1`, for which the growth is 60.5% (inactive).

As to `CCCCCCCCCCCCCCCC(=O)N1CCN(C)CC1`, the growth was 68.6% (inactive).

Turning to `Nc1ncncc1-c1ccc(F)cc1`, the growth was 110% (inactive).

`COc1cccc(-c2nnc(COc3ccc(-c4nc5ccccc5[nH]4)cc3OC)o2)c1`: the growth is 96.5% (inactive).

As to `CC(C)OCc1cc(CN2CCN(c3cccc(Cl)c3)CC2)c(O)c2ncccc12`, the growth is 0.361% (active).

Turning to `CC(=O)OCC(COC(C)=O)(COC(C)=O)COC(C)=O`, the growth was 104% (inactive).

On to `CC(=O)Oc1c(C)c(C)c2c(c1C)CCC(C)(CC(=O)OCCCCCCCCCCC[P+](c1ccccc1)(c1ccccc1)c1ccccc1)O2` (stereo not given), for which the growth is -46.5% (active).

Regarding `S=c1c2ncccc2c(-c2ccccn2)nn1Cc1ccccn1`, the growth is 108% (inactive).

Regarding `Cc1cc(C)c2nc(C)c(C)[n+]([O-])c2c1`, the growth was 115% (inactive).

Consider `O=C(NCCCl)c1cc(Cl)cc(Cl)c1`, for which the growth is 113% (inactive).

Take `O=C(Cn1ccc(=O)[nH]c1=O)c1ccc([N+](=O)[O-])o1`: the growth was 100% (inactive).

As to `CCOC(=O)C(=O)Cc1cccnn1`, the growth was 116% (inactive).

On to `CC(C)(C)c1ccc(OCCCCCCN2CCNCC2)cc1`, for which the growth is 35.4% (inactive).

As to `O=NN(CC(=O)N/N=C/C=C\c1ccccc1)CC(=O)N/N=C/C=C/c1ccccc1`, the growth is 99.3% (inactive).

Regarding `CCN(CC)CCOC(=O)c1ccc(NC(=O)Nc2cccc(Cl)c2)cc1`, the growth was 108% (inactive).

Regarding `Nc1ccccc1NC(=O)CCCCCCC(=O)Nc1ccc2c(c1)/C(=C/c1ccc[nH]1)C(=O)N2`, the growth is 27.5% (inactive).

Take `O=C(OCC1OC(n2cc(C(F)(F)F)c(=O)[nH]c2=O)CC1OC(=O)c1ccc([N+](=O)[O-])cc1)c1ccc([N+](=O)[O-])cc1` (stereo not given): the growth is 31.2% (inactive).

Take `COc1ccc(-c2nc(-c3nc4ccc(OC)cc4[nH]3)c3ccccn23)cc1`: the growth is 67.7% (inactive).

As for `Cc1nnc2c3nnc(-c4ccc(Cl)cc4)n3c3ccccc3n12`, the growth was 103% (inactive).

Take `COc1cc(OC)cc(N2CCN(C(=O)Nc3nc4cc(F)ccc4nc3OC)CC2)c1`: the growth is 5% (active).

Turning to `COc1cc(-c2nc3ccc(C)cc3[nH]2)ccc1OCc1nnc(-c2ccc(CC(C)C)cc2)o1`, the growth is 90.8% (inactive).

With `COc1cccc(C(=O)NNc2nc(N3CCOCC3)nc(N3CCN(C(c4ccccc4)c4ccccc4)CC3)n2)c1`, the growth is 87.8% (inactive).
